# Data from PubChem BioAssay (NCI).
# Compounds without any hit were thinned out: in the full panel of roughly 83,000, 20% have a hit.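 Plates (96-well) were seeded with cells, treated with compound at one concentration, and incubated for 48 hours before percent growth was determined.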 Unmarked numbers belong to inactive results. Calls of active or inactive are those of the source. How the source made its calls: active means growth percent below 10; inactive means the rest.
# Experiments:
# Assay in all cases: NCI-60 one-dose screen, 48 h (100 = growth as untreated, 0 = no growth, -100 = all killed)
# Details in all cases: 10 µM unless noted
# DU-145 prostate = tested on: DU-145 prostate
# K-562 leukemia = tested on: K-562 leukemia
# MDA-MB-231 breast = tested on: MDA-MB-231 breast
# RXF 393 renal = tested on: RXF 393 renal
# SF-268 CNS = tested on: SF-268 CNS
# SF-295 CNS = tested on: SF-295 CNS
# SF-539 CNS = tested on: SF-539 CNS
# UACC-257 melanoma = tested on: UACC-257 melanoma
# MALME-3M melanoma = tested on: MALME-3M melanoma
# M14 melanoma = tested on: M14 melanoma
Structure (SMILES),growth (DU-145 prostate) [%],growth (K-562 leukemia),growth (MDA-MB-231 breast),growth (RXF 393 renal),growth (SF-268 CNS) [%],growth (SF-295 CNS) [%],growth (SF-539 CNS) [%],growth (UACC-257 melanoma) [%],growth (MALME-3M melanoma),growth (M14 melanoma)
CN1[C@@H](CC(=O)c2ccccc2)CCC[C@H]1CC(=O)c1ccccc1,108,102%,111%,119%,102,97.2,111,98.1,–,–
O=C1NC(=O)C(=C/C=C/c2ccccc2)C(=O)N1,–,8.24% (active),3.87% (active),-91.5% (active),30,97.8,27.4,38.7,-4.86% (active),-20.5% (active)
Cc1ccc(C(=O)O[C@H](C(=O)O)[C@H](OC(=O)c2ccc(C)cc2)C(=O)O)cc1,110,89.9%,–,115%,105,118,102,94,107%,100%
COC(=O)C1=CO[C@@H](C)[C@@H]2CN3CCc4c([nH]c5cc(OC)ccc45)[C@@H]3C[C@H]12,104,97.6%,97.2%,115%,98.6,117,104,95.7,–,103%
CCC(=O)C(CC(C)[N+](C)(C)C)(c1ccccc1)c1ccccc1 (stereo not given),112,103%,–,104%,103,95.3,96.6,94.7,106%,96.2%
COc1cc(-c2ccc(N)c(OC)c2)ccc1N,103,138%,103%,–,103,104,110,134,78.1%,113%
CC(Oc1ccc(-c2ccccc2)cc1)C(=O)O (stereo not given),113,112%,108%,–,105,102,99.6,99.2,–,–
